Only some compounds are listed: those with a hit (about 9.2% of all), similar ones and a draw of the others.
SMN2 splice up – enhancers of SMN2 splice variant expression; HEK293 SMN2-luciferase splicing reporter, luminescence, 30-36 h; Potency, µM (titrated, usually from 46.1 µM), most hits filed as activators; 210,000 compounds, 2.8% hits; also: nearly all actives have a fitted effect of over 55% in size
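HEK293 cells carry an SMN2 […]–luciferase reporter in which exon 7 inclusion puts luciferase in frame. Cells were plated 10-12 h before compound addition, then incubated 30-36 h at 37C. ONE-Glo luminescence was read; sodium butyrate at 4.5 mM final served as control.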
Rab9 promoter act – Rab9 promoter activation. AID 485297. 320,000 compounds, 2.8% hits. Huh7 Rab9 promoter-luciferase reporter, luminescence, 24 h. Potency, µM (top dose mostly 9.22 µM), most hits filed as activators; also: nearly all actives have a fitted effect of over 60% in size
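Huh7 cells stably carrying Rab9 promoter–luciferase reporter, plated 1500 cells/well, compound added after 2 h and incubated 24 h at 37 °C; luciferase luminescence then read after 10 min with detection reagent.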
FLuc modulator – inhibits or activates purified firefly luciferase, miR-21 counter-screen. purified FLuc, Km substrates, luminescence inhibition. Potency, µM (titrated, usually from 57.5 µM), actives largely listed as inhibitors. 360,000 compounds, 6.9% hits. AID 588342; also: nearly all actives have a fitted effect of over 55% in size
Target sequence (P08659 whole entry, looked up): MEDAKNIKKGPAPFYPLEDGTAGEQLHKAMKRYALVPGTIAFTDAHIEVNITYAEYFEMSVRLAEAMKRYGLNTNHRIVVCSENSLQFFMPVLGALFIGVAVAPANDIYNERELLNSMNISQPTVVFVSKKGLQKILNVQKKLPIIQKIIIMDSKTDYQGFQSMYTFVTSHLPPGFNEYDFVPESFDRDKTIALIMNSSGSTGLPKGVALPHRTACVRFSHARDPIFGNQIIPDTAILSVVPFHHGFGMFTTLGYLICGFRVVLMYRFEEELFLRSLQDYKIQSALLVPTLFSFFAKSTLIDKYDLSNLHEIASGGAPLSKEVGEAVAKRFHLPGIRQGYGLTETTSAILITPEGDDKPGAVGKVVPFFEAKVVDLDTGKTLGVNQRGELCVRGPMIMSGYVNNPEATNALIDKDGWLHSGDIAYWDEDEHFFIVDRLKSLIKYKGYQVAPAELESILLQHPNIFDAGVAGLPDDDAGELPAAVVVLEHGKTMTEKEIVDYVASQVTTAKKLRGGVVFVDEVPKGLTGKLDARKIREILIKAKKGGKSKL
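Purified P. pyralis luciferase, 10 nM final, with Km-level 10 uM D-luciferin and 10 uM ATP in 50 mM Tris acetate pH 7.5, 10 mM Mg acetate, 0.01% Tween-20, 0.05% BSA; 6-point qHTS titration about 60 µM downward; luminescence read.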
NPC1 promoter act – activates the NPC1 promoter | Potency, µM (top dose mostly 9.22 µM), most hits filed as activators | Huh7 NPC1 promoter luciferase reporter, 24 h | 320,000 compounds, 2.4% hits | AID 485313; also: nearly all actives have a fitted effect of over 60% in size
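Huh7 cells stably carrying NPC1 promoter–luciferase, plated in Opti-MEM with 10% FBS for 2 h, were exposed to compound in DMSO for 24 h at 37 °C; luciferase reagent was added for 10 min and luminescence read.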
ELG1 repair inh – inhibitors of ELG1-dependent DNA repair in HEK293T cells | Potency, µM (titrated, usually from 46.1 µM), usual class: inhibitors | HEK293T ELG1-luciferase reporter, luminescence, 16 h; DNA damage induced by 5-fluorouridine | 330,000 compounds, 2.3% hits | AID 504467; also: nearly all actives have a fitted effect of over 55% in size
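Cells (2,000 per well) received 5-fluorouridine plus test compound or DMSO and were incubated 16 hr at 37 °C, 5% CO2. Luciferase activity was read by luminescence 30 min after ONE-Glo addition; signal suppression marked inhibition of damage-induced ELG1 function.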
ELG1 genotox – inducers of genotoxicity in HEK293T ELG1-luciferase cells | HEK293T ELG1-luciferase reporter, luminescence, 16 h | AID 504466 | 330,000 compounds, 1.3% hits | Potency, µM (highest dose often 46 µM), most hits filed as activators; also: nearly all actives have a fitted effect of over 60% in size
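Screening used a luciferase reporter fused to human ELG1 in HEK293T cells. Luminescence was read on a CCD plate imager after 16 hr exposure and 30 min ONE-Glo incubation.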
Of the large screens only hits and unclear results are named; the others gave an inactive call; ! = not active in a repeat. Calls follow the shape of the dose curve; as a rule, active = well fitted curve in the direction sought with a large enough effect; inconclusive = small, poorly fitted or top-dose-only effect, or another doubt; inactive = no such curve, though single readings can be large; an effect the other way counts as inactive or inconclusive.

CCN(CC)c1ccc2cc(C(=O)Nc3ccccn3)c(=O)oc2c1	SMN2 splice up 2.8µM, Rab9 promoter act 0.11µM, FLuc modulator 0.54µM, NPC1 promoter act 0.32µM, ELG1 repair inh inconclusive, ELG1 genotox inconclusive
Cc1ccc(O)c(NC(=O)c2cc(-c3ccccc3)on2)c1	FLuc modulator inconclusive, NPC1 promoter act inconclusive, ELG1 repair inh inconclusive, ELG1 genotox 16µM (no result: SMN2 splice up)
COc1ccc(OS(=O)(=O)c2c(C)noc2C)cc1	none (no result: SMN2 splice up)
CC(C)Nc1nnc(SCC(=O)Nc2ccc3c(c2)C(=O)c2ccccc2C3=O)s1	SMN2 splice up 14µM, Rab9 promoter act 3.5µM, FLuc modulator inconclusive, NPC1 promoter act inconclusive, ELG1 repair inh inconclusive
COCC(C)N=C1NN=C(c2ccc(NC(C)=O)cc2)CS1 (stereo unspecified)	SMN2 splice up inconclusive, Rab9 promoter act inconclusive, FLuc modulator inconclusive, ELG1 repair inh inconclusive
CCCN1CCC(=O)N(CCSc2ccccc2)CC1	Rab9 promoter act 3.55µM, FLuc modulator inconclusive, NPC1 promoter act 2.82µM, ELG1 repair inh inconclusive, ELG1 genotox inconclusive (no result: SMN2 splice up)
Cc1cccc(NCc2nc3ccccc3n2CCOc2ccccc2C)c1	none (no result: Rab9 promoter act, NPC1 promoter act, ELG1 repair inh, ELG1 genotox)
COc1ccc(-c2noc(-c3cc(-c4ccc(F)cc4)n[nH]3)n2)cc1	none (no result: SMN2 splice up, Rab9 promoter act, NPC1 promoter act, ELG1 repair inh, ELG1 genotox)
Cc1c(Cl)cccc1NS(=O)(=O)c1cccc2nsnc12	none (no result: SMN2 splice up)
Cc1ccc(/C=N/Nc2ccc(F)cc2)s1	FLuc modulator inconclusive (no result: SMN2 splice up)
O=C1Nc2ccccc2C1=Nc1cccc2ncccc12	none (no result: Rab9 promoter act, FLuc modulator, NPC1 promoter act, ELG1 repair inh, ELG1 genotox)
Cc1nc2ccccc2nc(=O)c1NNc1ccccc1	SMN2 splice up 11.2µM, Rab9 promoter act inconclusive, FLuc modulator inconclusive, NPC1 promoter act inconclusive, ELG1 repair inh inconclusive, ELG1 genotox 9.2µM!
CCOc1ccc(NC(=O)CSC2=Nc3ccccc3C3=NC(CC(=O)NCc4ccccc4OC)C(=O)N23)cc1 (stereo unspecified)	none (no result: SMN2 splice up, Rab9 promoter act, NPC1 promoter act, ELG1 repair inh, ELG1 genotox)
N#Cc1ccc(C(=O)Nc2ccc3ccccc3c2)cc1	Rab9 promoter act 0.45µM, FLuc modulator 1.3µM, NPC1 promoter act 0.35µM, ELG1 repair inh inconclusive, ELG1 genotox inconclusive (no result: SMN2 splice up)
COc1ccc(NC(=O)c2ccco2)c([N+](=O)[O-])c1	SMN2 splice up 35µM, Rab9 promoter act 2.5µM, FLuc modulator 21µM, NPC1 promoter act inconclusive, ELG1 repair inh inconclusive, ELG1 genotox inconclusive
Nc1ccc(/C=C/C(=O)c2cccs2)cc1	Rab9 promoter act 3.5µM, FLuc modulator 1.3µM, NPC1 promoter act 4µM, ELG1 repair inh inconclusive, ELG1 genotox inconclusive (no result: SMN2 splice up)
O=C1/C(=C\c2ccc(Br)o2)Cc2ccccc21	FLuc modulator 15µM, ELG1 repair inh inconclusive, ELG1 genotox inconclusive
CCN1C=C(Cc2ccc(OC)cc2)C2=C(C1)C(c1ccc(OC)cc1)C(C#N)=C(N)O2 (stereo unspecified)	ELG1 repair inh 20.6µM
Brc1ccc(NC(c2ccccc2)c2ccncc2)cc1 (stereo unspecified)	none (no result: SMN2 splice up)
CCCNC(=O)Nc1ccc(C(F)(F)F)cc1	FLuc modulator inconclusive, ELG1 repair inh inconclusive (no result: SMN2 splice up)
Cc1cccc(C(=O)Nc2ccc3c(c2)nc(C)n3C)c1	Rab9 promoter act 0.316µM, FLuc modulator 3.01µM, NPC1 promoter act 0.398µM, ELG1 repair inh inconclusive, ELG1 genotox inconclusive (no result: SMN2 splice up)
Cc1ccc(NC(=O)O/N=C/c2ccc(Br)cc2)cc1	FLuc modulator inconclusive (no result: SMN2 splice up)
OCC1CCCN(C(=S)Nc2ccc(Oc3ccccc3)cc2)C1 (stereo unspecified)	Rab9 promoter act 1.8µM, FLuc modulator 13µM, NPC1 promoter act inconclusive, ELG1 repair inh inconclusive (no result: SMN2 splice up)
O=c1cccccc1NN=C1CCCCC1	FLuc modulator 12µM, ELG1 repair inh inconclusive (no result: SMN2 splice up)
COc1ccccc1C(=O)N/C(N)=N/c1nc2ccccc2o1	Rab9 promoter act inconclusive, FLuc modulator inconclusive, NPC1 promoter act inconclusive, ELG1 repair inh inconclusive
CC(C)(C)C(=O)N/C(N)=N/c1nc2ccccc2o1	Rab9 promoter act 0.447µM, NPC1 promoter act 0.891µM, ELG1 repair inh inconclusive, ELG1 genotox inconclusive (no result: SMN2 splice up)
Cc1cc(C)nc(N2CCC(C(=O)NNC(=O)Cc3ccccc3)CC2)n1	none (no result: SMN2 splice up)
COc1ccc2nc(N(Cc3cccnc3)C(=O)COc3ccccc3)sc2c1	none (no result: SMN2 splice up, Rab9 promoter act, NPC1 promoter act, ELG1 repair inh, ELG1 genotox)
Cc1sc2nc(SCC(=O)Nc3ccccc3F)[nH]c(=O)c2c1C	none (no result: SMN2 splice up)
CC1=C(C(=O)N2CCN(c3ccccc3)CC2)C2(CCCCC2)OC1=O	none (no result: Rab9 promoter act, NPC1 promoter act, ELG1 repair inh, ELG1 genotox)
CCCn1c(NC(=O)c2ccccc2Br)nc2ccccc21	none
O=C(CSc1ccccn1)Nc1ccc2c(c1)CCC2	Rab9 promoter act inconclusive, FLuc modulator 12µM, ELG1 repair inh inconclusive, ELG1 genotox inconclusive (no result: SMN2 splice up)
CNC(=O)c1ccc(NC(=O)c2nsc3ccccc23)cc1	SMN2 splice up 2µM, FLuc modulator 1.5µM (no result: Rab9 promoter act, NPC1 promoter act, ELG1 repair inh, ELG1 genotox)

High-throughput results (PubChem BioAssay)
